# Records with an inconclusive call do not appear. Values without a mark were called inactive. Activity calls are given as the source filed them. Calls come from the whole dose curve; as a rule, active = well fitted cell-killing curve with a large enough effect; inconclusive = small, poorly fitted or top-dose-only effect, or effect the other way; inactive = no such curve, though single readings can be large or run the other way.
# Assay: Quantitative High-Throughput drug screen in 47 multiple myeloma cell lines against the NCATS MIPE library collection: Karpas620_DSMZ cell viability assay (AID 1918959); note: nearly all actives have a fitted effect of over 30% in size
# Conditions: Karpas620 myeloma viability, CellTiter-Glo ATP luminescence, 48 h; series mostly up to 45.8 µM; viability (% of DMSO): at the top concentration
# Text: PI: Beverly A. Mock Ph.D.
# Laboratory of Cancer Biology and Genetics,
# Center for Cancer Research, National Cancer Institute,
# National Institute of Health, Bethesda, Maryland
# Drug resistance and disease progression are common in multiple myeloma (MM) patients, underscoring the need for new therapeutic combinations. […] We hypothesized that effective combinations would reduce MYC expression and enhance p16 activity. […] These preclinical data identify potentially useful drug combinations for evaluation in drug-resistant MM and reveal potential mechanisms of combined drug sensitivity.
# Described herein is the primary MIPE qHTS used to cherrypick compounds. Validated compounds were then further tested for potential synergistic activiy.
# [1] Peat TJ, Gaikwad SM, Dubois W, Gyabaah-Kessie N, Zhang S, Gorjifard S, Phyo Z, Andres M, Hughitt VK, Simpson RM, Miller MA, Girvin AT, Taylor A, Williams D, D'Antonio N, Zhang Y, Rajagopalan A, Flietner E, Wilson K, Zhang X, Shinn P, Klumpp-Thomas C, McKnight C, Itkin Z, Chen L, Kazandijian D, Zhang J, Michalowski AM, Simmons JK, Keats J, Thomas CJ, Mock BA. Drug combinations identified by high-throughput screening promote cell cycle transition and upregulate Smad pathways in myeloma. Cancer Lett. 2023 Aug 1;568:216284. doi: 10.1016/j.canlet.2023.216284. Epub 2023 Jun 24. PMID: 37356470; PMCID: PMC10408729.
# SEQUENCE No. (e.g., 1, 2, 3, etc.); […] (e.g., Cells, Incubation, Reagent, etc.); VALUE and DESCRIPTION.
# 1; Cells; 5 uL; white, solid bottom 1536-well Greiner assay plate.
# 2; Compounds; 23 nL; Kalypsis pin tool (Wako USA) equipped with a 1536-well pin head to transfer to the assay plates.
# 3; Incubation; 48 hours; 37C incubation.
# 4; Reagent;5uL; CellTiter Glo (Promega).
# 5; Detector; 425V; Luminescence; Viewlux PerkinElmer.
# NOTES (numbers refer to Sequence numbers above)
# 1. The cell-based screening methods employed in this study were like those previously published. Briefly, the corresponding myeloma cell lines were screened in 1,536-well plates with 500 cells, 5-uL per well for inhibition of cell viability (assessed by measuring ATP levels with CellTiterGlo).
# 2. NCATS MIPE 4.0 library of approved and investigational drugs were added using the Kalypsis pin tool. Wells treated with DMSO only for 100% viability and media only wells for 0% viability were used as controls.
# 3. The assay plates were covered and incubated for 48 hours in a 37C, 5% CO2 incubator with controlled humidity.
# 4. After 48 hours, CellTilter-GloTM luminescent substrate mix (Promega) reagent was added to the assay plate and plates we incubated for 5 min at room temperature.
# 5. Signal was measured as median relative luminescence units on a ViewLux (PerkinElmer) multiplate reader.
# [1] Heske CM, Davis MI, Baumgart JT, Wilson K, Gormally MV, Chen L, Zhang X, Ceribelli M, Duveau DY, Guha R, Ferrer M, Arnaldez FI, Ji J, Tran HL, Zhang Y, Mendoza A, Helman LJ, Thomas CJ. Matrix Screen Identifies Synergistic Combination of PARP Inhibitors and Nicotinamide Phosphoribosyltransferase (NAMPT) Inhibitors in Ewing Sarcoma. Clin Cancer Res. 2017 Dec 1;23(23):7301-7311. doi: 10.1158/1078-0432.CCR-17-1121. Epub 2017 Sep 12. PMID: 28899971; PMCID: PMC6636827.
# Potency is the fitted concentration of half-maximal effect.
SMILES,Potency,viability (% of DMSO)
Clc1ccc(COC(Cn2ccnc2)c2ccc(Cl)cc2Cl)c(Cl)c1 (stereo not given),20.9 µM (active),–
COC1CCC(C(=O)c2ccc3nc4c(cc3c2)CCCO4)CC1 (stereo not given),16.6 µM (active),–
COc1ccc(Cn2ccc3ccc(C(=O)NO)cc32)cc1,–,83.3%
OC[C@H]1O[C@@H](O[C@H]2[C@@H](O)[C@@](O)(CO)O[C@@H]2CO)[C@H](O)[C@@H](O)[C@@H]1O,–,91.9%
c1ccc(CNc2nc(N3CCOc4ccccc43)nc3c2CCCC3)cc1,–,92%
C=CCc1cccc(C=NNC(=O)CN2CCN(Cc3ccccc3)CC2)c1O,9.35 µM (active),–
C[C@@H]1O[C@@H](O[C@H]2CC[C@@]3(C)[C@H](CC[C@@H]4[C@H]3C[C@@H](O)[C@]3(C)[C@@H](C5=CC(=O)OC5)CC[C@]43O)C2)C[C@H](O)[C@@H]1O[C@H]1C[C@H](O)[C@H](O[C@H]2C[C@H](O)[C@@H](O)[C@@H](C)O2)[C@H](C)O1 (stereo in doubt),0.171 µM (active),–
COc1cc2nc(-c3cc(F)ccc3O)nc(N[C@@H]3CNC[C@@H]3C(C)(C)O)c2cc1OC,6.62 µM (active),–
C[C@@H]1CC=CC=CC=CC=C[C@@H](O[C@@H]2O[C@H](C)[C@@H](O)[C@H](N)[C@H]2O)C[C@@H]2O[C@](O)(C[C@@H](O)C[C@@H]3O[C@@H]3C=CC(=O)O1)C[C@H](O)[C@@H]2C(=O)O,–,124%
CCCC1OC2C[C@@H]3[C@H]4CCC5=CC(=O)C=C[C@]5(C)[C@H]4C(O)C[C@]3(C)[C@]2(C(=O)CO)O1 (stereo not given in full),–,131%
CC(C)CN(C[C@@H](O)[C@H](Cc1ccccc1)NC(=O)O[C@H]1CO[C@H]2OCC[C@H]21)S(=O)(=O)c1ccc(N)cc1,–,84.9%
Cn1c(=O)c(-c2c(Cl)cccc2Cl)cc2cnc(Nc3cccc(C(=O)O)c3)nc21,1.48 µM (active),–
O=c1[nH]nc(OCCCc2ccc(Cl)cc2)c(NCc2cccnc2)c1Br,10.5 µM (active),–
O=C(Nc1cccc(C(F)(F)F)c1)Nc1cc(S(=O)(=O)NC2CC2)ccc1-c1ccsc1,–,97.1%
O=C(O)CCC=CCC[C@@H]1[C@H](N2CCCCC2)[C@@H](O)C[C@@H]1OCc1ccc(-c2ccccc2)cc1,–,136%
CN1CCN(c2ncc(-c3cc(Cl)cc(Cl)c3Cl)c(N)n2)CC1,20.9 µM (active),–
CCCCC(F)(F)[C@@]1(O)CC[C@H]2[C@H](CC(=O)[C@@H]2CCCCCCC(=O)O)O1,–,105%
CC(=O)OCC(=O)[C@@]12OC(C)(C)O[C@H]1C[C@H]1[C@@H]3C[C@H](F)C4=CC(=O)C=C[C@]4(C)[C@@]3(F)[C@@H](O)C[C@@]12C,–,101%
O=C(Nc1ccccc1)Nc1ccc(-c2ccc(C(=O)[C@H]3CCC[C@H]3C(=O)O)cc2)cc1,13.2 µM (active),–
CN[C@@H]1CN(c2ccc3c(=O)c(C(=O)O)cn(-c4nccs4)c3n2)C[C@@H]1OC,–,113% [at 23.2 µM]

SMILES,Potency,viability (% of DMSO)
CC[C@H](C=C[C@@H](C)[C@H]1CC[C@H]2[C@@H]3CC=C4C[C@@H](O)CC[C@]4(C)[C@@H]3CC[C@]12C)C(C)C,–,103% [at 23.2 µM]
CN(C)CCCNC(=O)c1ccc(-c2cc(O)c3ncccc3c2)cc1,20.9 µM (active),–
Fc1ccc(C(c2ccc(F)cc2)N2CCN(CC=Cc3ccccc3)CC2)cc1,–,98.6%
CCC=CC[C@H]1C(=O)CC[C@@H]1CC(=O)OC,–,120%
C[C@]12C=CC(=O)C=C1CC[C@@H]1[C@@H]2[C@@H](O)C[C@@]2(C)[C@@H]1CC[C@]2(O)C(=O)CO,–,117%
COc1ccc(CCN(C)CCCOc2ccc(S(=O)(=O)c3[nH]c4ccccc4c3C(C)C)cc2)cc1OC,–,125%
CCN1CCN(c2ccc(Nc3cc(N(C)C(=O)Nc4c(Cl)c(OC)cc(OC)c4Cl)ncn3)cc2)CC1,–,121%
Cc1nc(NC(=O)N2CCC[C@@H]2C(N)=O)sc1-c1csc(C(C)(C)C)n1,14.8 µM (active),–
CN1C(=O)C[C@H](C(=O)N[C@@H](Cc2cnc[nH]2)C(=O)N2CCC[C@@H]2C(N)=O)NC1=O,–,107%
CC1CNc2c(cccc2S(=O)(=O)N[C@@H](CCCN=C(N)N)C(=O)N2CC[C@@H](C)C[C@@H]2C(=O)O)C1 (stereo not given in full),23.5 µM (active),–
CON(C)C(=O)N1N=C(c2cc(F)ccc2F)S[C@]1(CCCN)c1ccccc1,–,47.4%
Cc1[nH]c(C=C2C(=O)Nc3ccc(S(=O)(=O)N(C)c4cccc(Cl)c4)cc32)c(C)c1C(=O)N1CCN(C)CC1,9.35 µM (active),–
Cc1ccc2c(c1)c1c(n2CCc2ccc(C)nc2)CCN(C)C1,–,95.8%
CC(=O)Nc1cccc(-n2c(=O)n(C3CC3)c(=O)c3c(Nc4ccc(I)cc4F)n(C)c(=O)c(C)c32)c1,0.0296 µM (active),–
CN[C@@H](C)[C@H]1[C@H](O)C[C@@]2(C)[C@@H]3CC[C@H]4C(C)(C)[C@@H](NC)CC[C@@]45C[C@@]35CC[C@]12C,–,94.6%
Cc1cccc2c1CC[C@H](CN1CCC(c3c(Cl)cccc3Cl)CC1)C[C@@H]2O,11.8 µM (active),–
Cc1ccc(NC(=O)c2cccc(N(C)C)c2)cc1NC(=O)c1ccc(O)cc1,5.9 µM (active),–
CNC(=O)c1cc(Oc2ccc(NC(=O)Nc3ccc(Cl)c(C(F)(F)F)c3)c(F)c2)ccn1,10.5 µM (active),–
CCNC(=O)CCCC=CC[C@@H]1[C@H](C=CC(O)CCc2ccccc2)[C@@H](O)C[C@@H]1O (stereo not given in full),–,110%
COc1nccc(-c2c(-c3ccc(F)cc3)ncn2C2CCC(O)CC2)n1 (stereo not given),–,118%
